# Values joined by “and” are separate entries in the source; they are usually repeats but may differ in a detail not shown here. Equal entries are not always repeated. Compounds without any hit were thinned out: in the full panel of roughly 83,000, 20% have a hit.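 Note: values are percent growth. 100 is the growth of untreated cells, values between 100 and 0 indicate rising inhibition; between -100 and 0 indicates cell death.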 Active and inactive are the calls of the source. How the source made its calls: active means growth percent below 10; inactive means the rest.
# Test system: HL-60(TB) leukemia
# Assay: NCI-60 one-dose screen, 48 h (100 = growth as untreated, 0 = no growth, -100 = all killed)
# Details: 10 µM unless noted
row,SMILES,growth
1,NNC(=O)/C(=C\c1ccc([N+](=O)[O-])cc1)CC(=O)c1ccc(Cl)c(Cl)c1,98.9% (inactive)
2,COc1ccc(OC)c(NC(=O)c2cc(S(=O)(=O)N3CCc4ccccc43)ccc2OC)c1,107% (inactive)
3,O=C1/C=C/[C@@H](O)[C@@H]2C[C@@H](O)C[C@H]2/C=C/CCCCO1,-22.8% (active)
4,COc1cccc(NC(=O)Cn2cc(CN3CCN(c4ccnc5cc(Cl)ccc45)CC3)nn2)c1,124% (inactive)
5,COc1ccc2c(c1)C(C)Cc1c(N(C)C)ncnc1N2C (stereo not given),-4.85% (active)
6,COC(=O)[C@]12CC[C@@H](C)[C@H](C)[C@@H]1C1=CC[C@@H]3[C@@]4(C)CC(=O)[C@H](OC(=O)c5ccco5)[C@@]5(C)COC(=C45)C[C@@]3(C)[C@]1(C)CC2,24.6% (inactive)
7,CCN(CC)CCOc1cccc2c1C(=O)c1cccc(OCCN(CC)CC)c1C2=O,19.7% (inactive)
8,Cc1noc(C)c1C(=O)OCc1coc2ccccc2c1=O,12.4% (inactive)
9,Cc1cc(NCc2cc(Nc3ccnc4cc(Cl)ccc34)ccc2F)nc(N2CCN(c3ccccc3)CC2)n1,-40.7% (active)
10,CCOC(=O)/C=C1/SC(=Nc2ccc(C#N)cc2)N(Cc2ccco2)C1=O,-26.6% (active)
11,Cc1cc(C)c(CC(=O)O)c(C)c1,97.3% (inactive)
12,Cc1ccc(NC(=O)Nc2ccc(-c3cccnc3)cc2N2CCC(CO)CC2)cc1,13.9% (inactive)
13,Clc1cc(Cl)cc(-c2ccc(-c3ccc(/C=N/NC4=NCCN4)cc3)s2)c1,19.6% (inactive)
14,Nc1c(Br)cc(Br)cc1-c1n[nH]c(=O)[nH]c1=O,94.4% (inactive)
15,CCC1S/C(=N\N=C(/C)c2ccco2)N(c2ccccc2)C1=O (stereo not given),106% (inactive)
16,COc1ccc(/C=C2\Oc3cc(OCCN4CCC(Cc5ccccc5)CC4)ccc3C2=O)cc1OC,99.7% (inactive)
17,O=S(=O)(NCCCNc1nccc(-c2c(-c3cccc(O)c3)nc3occn23)n1)c1ccc(F)cc1,72.3% (inactive)
18,COC(=O)[C@]12CC[C@@H](C)[C@H](C)[C@@H]1C1=CC[C@@H]3[C@@]4(C)C(c5cnco5)=C[C@@](C)(CO)C4=CC[C@@]3(C)[C@]1(C)CC2,21.9% (inactive)
19,Cc1cc(O)c2c(c1)C(=O)c1cc(O)cc(O)c1C2=O,121% (inactive) and 83.6% (inactive)
20,CCCCN(CCCC)CC(O)CN(CC)CC (stereo not given),108% (inactive)

row,SMILES,growth
1,Cc1nc2ncccc2nc1Nc1ccc(S(=O)(=O)Nc2ccccn2)cc1,100% (inactive)
2,COc1cc(C2NC(c3ccc(Cl)cc3)C(C)C(=NC(=O)c3cnccn3)C2C)cc(OC)c1OC (stereo not given),98.4% (inactive)
3,COc1cc(C2CC(c3ccc(Cl)cc3)=NN2c2ccc(Cl)cc2)cc(OC)c1OC (stereo not given),97.9% (inactive)
4,CC(C)Cc1ccc(C(C)C(=O)NCc2ccc(Cn3c(=O)sn(CCCCl)c3=O)cc2)cc1 (stereo not given),102% (inactive) and -23.6% (active)
5,C=C1C(=O)O[C@H]2[C@H]1CC/C(COC(=O)/C=C\C(=O)NCc1ccc(Cn3c(=O)sn(-c4ccc(Cl)cc4)c3=O)cc1)=C\CC[C@@]1(C)O[C@@H]21,-52.5% (active)
6,CCN1CCN(c2nc(NCCNc3ccnc4cc(Cl)ccc34)c3ccccc3n2)CC1,-67.1% (active)
7,Cc1cccc(Cl)c1NC(=O)c1ccc2nc(NC(=O)NCCN(C)C)sc2c1,115% (inactive)
8,CCSc1nc(NC)c2cc(-c3ccc(C(F)(F)F)cc3)ccc2n1,98.3% (inactive)
9,Cc1ccc(/C=C2\SC(=S)N(CC(=O)NCCCN3CCOCC3)C2=O)cc1,99.4% (inactive)
10,C=C1CC[C@@H]2[C@](C)(COC(C)=O)[C@H](OC(C)=O)CC[C@@]2(C)[C@@H]1CC(Sc1ccccc1)C1=CCOC1=O (stereo not given in full),-46.5% (active)
11,Cc1ccc(Nc2nc(N)c3ccccc3n2)cc1Cl,78.2% (inactive)
12,O=C(Nc1nn(-c2ccc(Cl)cc2Cl)nc1-c1ccccc1)c1ccccc1,83.8% (inactive)
13,O=C(O)c1ccc(Br)nc1,94.4% (inactive)
14,CS(=O)(=O)c1ccc(-c2nc3cc(Cl)ccc3n2CC(=O)NO)cc1,91.9% (inactive)
15,Oc1ccc(-c2cnc(-c3ccccc3)[nH]2)c(O)c1,101% (inactive)
16,Cc1ccc(C2CC(c3ccc(Nc4nc(NCCO)nc(NCCO)n4)cc3)=NN2c2ccc(Cl)cc2)cc1 (stereo not given),80.7% (inactive)
17,CCOC(=O)C1CC(=O)c2cc(OC)c(OC)cc2C1 (stereo not given),97.6% (inactive)
18,CCCCNC(=O)CC1=C(C)/C(=C/c2[nH]c(-c3ccc[nH]3)cc2OC)N=C1C,12.9% (inactive)
19,CC1(C)OC(=O)C(=Cc2ccc(C#N)cc2)C(=O)O1,93.3% (inactive) and 88.8% (inactive)
20,O=C(/C(=C\c1ccc([N+](=O)[O-])cc1)S(=O)Cc1ccc(Cl)cc1)c1ccc(Cl)cc1 (stereo not given),59.4% (inactive)
